# Experimental data reported in PubChem BioAssay AID1159580 (chemical genetic matrix, 2015).
# Screen size: about 5,500 compounds; about 2,000 (36%) were called active. Another 18% or so got no clear call; they are omitted. The list shows a part of the results. Values without a mark were called inactive. Cut-off read from the data, not from the text of the source: active = normalized growth mostly below about 0.91 (no sharp cut-off); inconclusive = no clear call, values can overlap the other calls; inactive = mostly above about 0.92.
# Test: chemical genetic growth profiling, strain panel (AID 1159580);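 note: tested at 20 µM; growth read once vehicle control cultures reached saturation at 30 °C; 1 = growth at the plate median or of vehicle wells; lower values mean less growth of the strain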
# Conditions: S. cerevisiae deletion strains, growth OD
# [1] = locus YHR030C, strain SLT2, hits give low values
smiles,measurement,setting,value
Cc1cc(C)cc(N2C(=O)CC(Sc3ccccc3C(=O)O)C2=O)c1 (configuration not stated),normalized growth,"locus YAL013W, strain DEP1, hits give low values",0.955
same,normalized growth,"locus YBR229C, strain ROT2, hits give low values",0.987
same,normalized growth,"locus YDL101C, strain DUN1, hits give low values",0.953
same,normalized growth,"locus YDL134C, strain PPH21, hits give low values",0.773 (active)
same,normalized growth,"locus YDR150W, strain NUM1, hits give low values",0.945
same,normalized growth,"locus YEL061C, strain CIN8, hits give low values",0.961
same,normalized growth,"locus YGR078C, strain PAC10, hits give low values",1
same,normalized growth,[1],0.668 (active)
same,normalized growth,"locus YHR087W, strain rtc3, hits give low values",0.987
same,normalized growth,"locus YJL187C, strain SWE1, hits give low values",0.894 (active)
same,normalized growth,"locus YJR043C, strain POL32, hits give low values",0.789 (active)
same,normalized growth,"locus YJR075W, strain HOC1, hits give low values",1.01
same,normalized growth,"locus YKL190W, strain CNB1, hits give low values",0.771 (active)
same,normalized growth,"locus YLR039C, strain RIC1, hits give low values",0.109 (active)
same,normalized growth,"locus YLR058C, strain SHM2 (second series), hits give low values",0.995
same,normalized growth,"locus YLR085C, strain ARP6, hits give low values",0.619 (active)
same,normalized growth,"locus YLR262C, strain YPT6, hits give low values",0.12 (active)
same,normalized growth,"locus YML094W, strain GIM5, hits give low values",0.849 (active)
same,normalized growth,"locus YMR219W, strain ESC1, hits give low values",0.996
same,normalized growth,"locus YMR263W, strain SAP30, hits give low values",0.928
same,normalized growth,"locus YNL153C, strain GIM3, hits give low values",0.876 (active)
same,normalized growth,"locus YNL298W, strain CLA4 (second series), hits give low values",0.711 (active)
same,normalized growth,"locus YNL322C, strain KRE1, hits give low values",1
same,normalized growth,"locus YNR030W, strain Alg12, hits give low values",0.078 (active)
same,normalized growth,"locus YOL006C, strain TOP1, hits give low values",0.27 (active)
same,normalized growth,"locus YPL055C, strain LGE1, hits give low values",0.876
same,normalized growth,"locus YPL241C, strain CIN2, hits give low values",0.0797 (active)
same,normalized growth,"locus YPR135W, strain CTF4, hits give low values",0.222 (active)
CN(C)C(=N)N=C(N)N,normalized growth,"locus YAL021C, strain ccr4, hits give low values",1.01
same,normalized growth,"locus YAL026C, strain drs2, hits give low values",1.02
same,normalized growth,"locus YAL030W, strain snc1, hits give low values",0.997
same,normalized growth,"locus YBL061C, strain skt5, hits give low values",1.03
same,normalized growth,"locus YBR009C, strain hhf1, hits give low values",0.966
same,normalized growth,"locus YBR023C, strain chs3, hits give low values",1.02
same,normalized growth,"locus YBR171W, strain sec66, hits give low values",1.01
same,normalized growth,"locus YBR231C, strain swc5, hits give low values",0.997
same,normalized growth,"locus YBR279W, strain paf1, hits give low values",1.03
same,normalized growth,"locus YCL011C, strain gbp2, hits give low values",1.01
same,normalized growth,"locus YCL016C, strain dcc1, hits give low values",1.04
same,normalized growth,"locus YCL061C, strain MRC1, hits give low values",0.995
same,normalized growth,"locus YCL069W, strain vba3, hits give low values",1
same,normalized growth,"locus YCR088W, strain abp1, hits give low values",1.01
same,normalized growth,"locus YDL005C, strain med2, hits give low values",1.02
same,normalized growth,"locus YDL040C, strain nat1, hits give low values",1
same,normalized growth,"locus YDR001C, strain nth1, hits give low values",1
same,normalized growth,"locus YDR069C, strain doa4, hits give low values",0.984
same,normalized growth,"locus YDR137W, strain rgp1, hits give low values",1.05
same,normalized growth,"locus YDR159W, strain sac3, hits give low values",0.893
same,normalized growth,"locus YDR195W, strain ref2",1.02
same,normalized growth,"locus YDR297W, strain sur2, hits give low values",0.998
same,normalized growth,"locus YDR334W, strain swr1, hits give low values",0.998
same,normalized growth,"locus YDR335W, strain msn5, hits give low values",1.03
same,normalized growth,"locus YDR392W, strain spt3, hits give low values",0.858
same,normalized growth,"locus YEL003W, strain gim4, hits give low values",0.985
same,normalized growth,"locus YEL037C, strain rad23, hits give low values",1.01
same,normalized growth,"locus YEL061C, strain CIN8 (second series), hits give low values",1
same,normalized growth,"locus YER015W, strain faa2, hits give low values",1.01
same,normalized growth,"locus YER016W, strain bim1, hits give low values",1.02
same,normalized growth,"locus YER111C, strain swi4, hits give low values",1.03
same,normalized growth,"locus YER155C, strain BEM2 (second series), hits give low values",0.867
same,normalized growth,"locus YFR010W, strain ubp6, hits give low values",0.978
same,normalized growth,"locus YGL167C, strain pmr1, hits give low values",0.999
same,normalized growth,"locus YGL173C, strain kem1, hits give low values",0.993
same,normalized growth,"locus YGL227W, strain vid30, hits give low values",0.996
same,normalized growth,"locus YGL240W, strain doc1, hits give low values",0.996
same,normalized growth,"locus YGL253W, strain hxk2, hits give low values",1.04
same,normalized growth,"locus YHR013C, strain ard1, hits give low values",1.01
same,normalized growth,"locus YHR027C, strain rpn1, hits give low values",0.986
same,normalized growth,[1],1.02
same,normalized growth,"locus YHR079C, strain IRE1, hits give low values",0.977
same,normalized growth,"locus YHR142W, strain chs7, hits give low values",1.02
same,normalized growth,"locus YJL092W, strain hpr5, hits give low values",0.997
same,normalized growth,"locus YJL095W, strain BCK1 (second series), hits give low values",1.01
same,normalized growth,"locus YJL095W, strain BCK1, hits give low values",0.987
same,normalized growth,"locus YJL115W, strain asf1, hits give low values",1.01
same,normalized growth,"locus YJL129C, strain trk1, hits give low values",1
same,normalized growth,"locus YJL154C, strain vps35, hits give low values",1
same,normalized growth,"locus YJL164C, strain tpk1, hits give low values",0.969
same,normalized growth,"locus YJL166W, strain qcr8, hits give low values",0.982
same,normalized growth,"locus YJR066W, strain TOR1, hits give low values",0.952
same,normalized growth,"locus YKL160W, strain elf1, hits give low values",1.04
same,normalized growth,"locus YKR026C, strain gcn3, hits give low values",1
same,normalized growth,"locus YKR091W, strain srl3, hits give low values",0.998
same,normalized growth,"locus YLL001W, strain dnm1, hits give low values",0.98
same,normalized growth,"locus YLL026W, hits give low values",1
same,normalized growth,"locus YLL041C, strain sdh2, hits give low values",0.998
same,normalized growth,"locus YLR027C, strain aat2, hits give low values",0.991
same,normalized growth,"locus YLR113W, strain HOG1, hits give low values",0.954
same,normalized growth,"locus YLR221C, strain rsa3, hits give low values",0.963
same,normalized growth,"locus YLR258W, strain gsy2, hits give low values",1.03
same,normalized growth,"locus YLR262C, strain YPT6 (second series), hits give low values",0.987
same,normalized growth,"locus YLR320W, strain mms22, hits give low values",0.93
same,normalized growth,"locus YLR342W, strain FKS1, hits give low values",0.996
same,normalized growth,"locus YLR357W, strain rsc2, hits give low values",1
same,normalized growth,"locus YLR370C, strain arc18, hits give low values",1.01
same,normalized growth,"locus YLR384C, strain iki3, hits give low values",0.99
same,normalized growth,"locus YML120C, strain ndi1, hits give low values",0.992
same,normalized growth,"locus YMR058W, strain fet3, hits give low values",1
same,normalized growth,"locus YMR125W, strain sto1, hits give low values",1.01
same,normalized growth,"locus YMR129W, hits give low values",0.992
same,normalized growth,"locus YMR205C, strain PFK2, hits give low values",0.985
same,normalized growth,"locus YMR231W, strain pep5, hits give low values",1
same,normalized growth,"locus YNL071W, strain lat1, hits give low values",0.995
same,normalized growth,"locus YNL183C, strain NPR1, hits give low values",0.923
same,normalized growth,"locus YNL209W, strain ssb2, hits give low values",1.02
same,normalized growth,"locus YNL248C, strain rpa49, hits give low values",1.02
same,normalized growth,"locus YNL322C, strain KRE1 (second series), hits give low values",1.02
same,normalized growth,"locus YNR049C, strain mso1, hits give low values",0.992
same,normalized growth,"locus YOR001W, strain rrp6, hits give low values",0.948
same,normalized growth,"locus YOR070C, strain gyp1, hits give low values",1.01
same,normalized growth,"locus YOR080W, strain dia2, hits give low values",1
same,normalized growth,"locus YOR083W, strain WHI5, hits give low values",0.975
same,normalized growth,"locus YOR106W, strain vam3, hits give low values",1.02
same,normalized growth,"locus YOR231W, strain MKK1, hits give low values",0.99
same,normalized growth,"locus YOR265W, strain rbl2, hits give low values",1.01
same,normalized growth,"locus YOR270C, strain vph1, hits give low values",0.929
same,normalized growth,"locus YOR290C, strain snf2, hits give low values",1.05
same,normalized growth,"locus YPL051W, strain arl3, hits give low values",1.05
same,normalized growth,"locus YPL078C, strain atp4, hits give low values",1.05
same,normalized growth,"locus YPL106C, strain sse1, hits give low values",1.09
same,normalized growth,"locus YPL240C, strain hsp82, hits give low values",1
same,normalized growth,"locus YPL256C, strain CLN2, hits give low values",0.961
